We go through seven compounds from PubChem BioAssay (NCI).

Several values for one entry are separate records, joined by “and”; a condition that tells them apart may be missing. Identical values can stand only once. The panel holds about 83,000 compounds, 20% with a hit somewhere; the sample as a whole holds those more often.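 Treatment: one concentration, 48 hours, 96-well format. Scoring: percent growth, with anything below 10 considered active.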 Activity calls are given as the source filed them.

Some test systems named below: HCT-15 colon; HT29 colon; SNB-75 CNS; SNB-19 CNS; U251 CNS; PC-3 prostate; SK-MEL-5 melanoma; UACC-62 melanoma; LOX IMVI melanoma; SK-MEL-28 melanoma; SK-MEL-2 melanoma; EKVX NSCLC; SN12C renal; UO-31 renal; TK-10 renal; ACHN renal; CAKI-1 renal; A498 renal; CCRF-CEM leukemia; MOLT-4 leukemia.
Holding throughout (assay): NCI-60 one-dose screen, 48 h (100 = growth as untreated, 0 = no growth, -100 = all killed)
Common to all, as to details: 10 µM unless noted

For `CNc1cc(-c2cccc(OC(F)(F)F)c2)nc2ccc(N3CCCC3)cc12`, the growth is 13.5% (inactive) and -8.32% (active) and 3.05% (active) in the assay on HCT-15 colon; 5.99% (active) and 1.66% (active) and 1.06% (active) in the assay with HT29 colon; 107% (inactive) and 76.5% (inactive) in the assay with SNB-75 CNS; 18.7% (inactive) and 12.2% (inactive) and 16.2% (inactive) with SNB-19 CNS; -42.1% (active) and -81.2% (active) and -79.4% (active) in the assay on U251 CNS; -72% (active) and 8.8% (active) and 13.1% (inactive) with PC-3 prostate. For the same compound, the growth is -77.4% (active) and -88.7% (active) and -70.6% (active) in the assay with SK-MEL-5 melanoma; -71.8% (active) and -74.8% (active) and -72.1% (active) with UACC-62 melanoma; -64.1% (active) and -93.8% (active) and -90.1% (active) with LOX IMVI melanoma; -66.3% (active) and -82.3% (active) and -64.4% (active) in the assay on SK-MEL-28 melanoma; 85.6% (inactive) and -78.5% (active) and -74.4% (active) with SK-MEL-2 melanoma; 84.1% (inactive) and 39.2% (inactive) and 11.9% (inactive) with EKVX NSCLC. Further, the growth is -18.5% (active) and -44.5% (active) and -23.2% (active) with SN12C renal; 7.85% (active) and -81.2% (active) and 26.1% (inactive) with UO-31 renal; -55% (active) and -45.4% (active) and -12% (active) in the assay with TK-10 renal; -99.6% (active) and -99.5% (active) and -98.9% (active) in the assay on ACHN renal; 68.2% (inactive) and -88.8% (active) and -50.9% (active) in the assay with CAKI-1 renal; 77.2% (inactive) and 45.9% (inactive) and 47.7% (inactive) in the assay on A498 renal. In addition, the growth was -36.5% (active) and -23.4% (active) and -0.147% (active) in the assay with CCRF-CEM leukemia; -38.6% (active) and -30.7% (active) and 2.3% (active) with MOLT-4 leukemia.

Consider `O=[N+]([O-])c1ccc(/C=N\NC(=S)Nc2ccc(F)cc2)cc1`, for which the growth was 106% (inactive) and 96.6% (inactive) in the assay with HCT-15 colon; 93.9% (inactive) and 95.1% (inactive) in the assay with HT29 colon; 92.5% (inactive) and 97.9% (inactive) in the assay on SNB-75 CNS; 103% (inactive) and 93.5% (inactive) with SNB-19 CNS; 82.8% (inactive) and 83.4% (inactive) with U251 CNS; 101% (inactive) and 86% (inactive) in the assay on PC-3 prostate. Further, the growth is 102% (inactive) and 101% (inactive) in the assay on SK-MEL-5 melanoma; 104% (inactive) and 91% (inactive) in the assay with UACC-62 melanoma; 88.9% (inactive) with LOX IMVI melanoma; 103% (inactive) and 104% (inactive) in the assay with SK-MEL-28 melanoma; 91.1% (inactive) and 110% (inactive) with SK-MEL-2 melanoma; 91.9% (inactive) and 102% (inactive) in the assay on EKVX NSCLC. Further, the growth in the assay with SN12C renal is 105% (inactive) and 92% (inactive); with UO-31 renal it was 96.9% (inactive) and 102% (inactive); in the assay on TK-10 renal, 109% (inactive) and 107% (inactive); in the assay on ACHN renal it was 86.2% (inactive) and 93.4% (inactive); with CAKI-1 renal, 97.1% (inactive) and 106% (inactive); in the assay on A498 renal, 119% (inactive). Further, the growth with CCRF-CEM leukemia is 99.4% (inactive) and -3.91% (active); in the assay on MOLT-4 leukemia it was 86.9% (inactive) and 98.6% (inactive).

Regarding `O=C1CCN(Cc2ccccc2)C(=S)N1`, the growth in the assay on HCT-15 colon is 99.2% (inactive) and 98.3% (inactive); with HT29 colon it was 121% (inactive) and 98% (inactive); in the assay with SNB-75 CNS, 125% (inactive) and 83.2% (inactive); in the assay on SNB-19 CNS, 105% (inactive) and 101% (inactive); in the assay with U251 CNS, 102% (inactive) and 98.7% (inactive); with PC-3 prostate it was 92.3% (inactive). Moreover, the growth with SK-MEL-5 melanoma was 105% (inactive) and 108% (inactive); in the assay with UACC-62 melanoma, 102% (inactive) and 98.9% (inactive); in the assay on LOX IMVI melanoma, 105% (inactive) and 99.7% (inactive); in the assay with SK-MEL-28 melanoma, 126% (inactive) and 107% (inactive); with SK-MEL-2 melanoma, 107% (inactive) and 103% (inactive); in the assay on EKVX NSCLC, 111% (inactive) and 118% (inactive). For the same compound, the growth was 104% (inactive) and 95.6% (inactive) in the assay on SN12C renal; 87.5% (inactive) and 83.7% (inactive) in the assay on UO-31 renal; 106% (inactive) and 89.6% (inactive) in the assay with TK-10 renal; 104% (inactive) and 97.3% (inactive) in the assay on ACHN renal; 101% (inactive) and 96.1% (inactive) with CAKI-1 renal; 94.6% (inactive) in the assay with A498 renal. The growth with CCRF-CEM leukemia was 86.3% (inactive) and 98.4% (inactive); in the assay on MOLT-4 leukemia, 78.2% (inactive) and 98.5% (inactive).

With `COc1cc2c(Nc3ccc(Cl)c(Cl)c3F)ncnc2cc1OCC1C[C@@H]2CN(C)C[C@@H]2C1` (stereo not given in full), the growth was -89.2% (active) and -0.559% (active) in the assay on HCT-15 colon; -90.2% (active) and -11.5% (active) in the assay on HT29 colon; -96% (active) and -40.9% (active) with SNB-75 CNS; -93.5% (active) and 32.1% (inactive) in the assay with SNB-19 CNS; -97.6% (active) and 13% (inactive) in the assay on U251 CNS; -57.1% (active) and 15.6% (inactive) with PC-3 prostate. Besides, the growth was -97.6% (active) and -97.4% (active) in the assay with SK-MEL-5 melanoma; -86.3% (active) and -27.8% (active) with UACC-62 melanoma; -92% (active) and -92.9% (active) in the assay with LOX IMVI melanoma; -96.3% (active) and -63.1% (active) in the assay on SK-MEL-28 melanoma; 74.2% (inactive) in the assay with SK-MEL-2 melanoma; -83% (active) and 41.9% (inactive) in the assay on EKVX NSCLC. In addition, the growth in the assay on SN12C renal was -76.7% (active) and 18.4% (inactive); in the assay on UO-31 renal, -84.8% (active) and -66.7% (active); with TK-10 renal, -94.8% (active) and -18.4% (active); in the assay on ACHN renal it was -97.8% (active) and 8.5% (active); in the assay on CAKI-1 renal it was -77.2% (active) and -2.69% (active); in the assay with A498 renal, -95.7% (active) and -81.6% (active). Besides, the growth was -44.9% (active) and -0.854% (active) in the assay on CCRF-CEM leukemia; -53% (active) in the assay on MOLT-4 leukemia.

As to `CCCCCn1sc(=O)n(Cc2ccc(CNC(=O)C(C)c3ccc(CC(C)C)cc3)cc2)c1=O` (stereo not given), the growth is 101% (inactive) and -35% (active) in the assay on HCT-15 colon; 112% (inactive) and -52.1% (active) in the assay on HT29 colon; 94.3% (inactive) and -20.9% (active) with SNB-75 CNS; 98.7% (inactive) and 43.3% (inactive) in the assay on SNB-19 CNS; 87.4% (inactive) and 8.32% (active) in the assay on U251 CNS; 93.7% (inactive) and -64.4% (active) in the assay with PC-3 prostate. For the same compound, the growth in the assay with SK-MEL-5 melanoma is 101% (inactive) and -89.2% (active); in the assay with UACC-62 melanoma it was 96.9% (inactive) and -65.1% (active); in the assay on LOX IMVI melanoma, 104% (inactive) and -92.7% (active); in the assay on SK-MEL-28 melanoma, 107% (inactive) and -52.5% (active); with SK-MEL-2 melanoma it was 106% (inactive) and -18.6% (active); with EKVX NSCLC, 96.9% (inactive) and -65.7% (active). The growth was 95.3% (inactive) and -52.9% (active) with SN12C renal; 85.8% (inactive) and -100% (active) with UO-31 renal; 106% (inactive) and -86.8% (active) with TK-10 renal; 92.4% (inactive) and -100% (active) with ACHN renal; 91.2% (inactive) and -73% (active) in the assay with CAKI-1 renal; 113% (inactive) and 40% (inactive) with A498 renal. In addition, the growth in the assay on CCRF-CEM leukemia was 95.8% (inactive) and 2.99% (active); with MOLT-4 leukemia it was 101% (inactive) and -4.68% (active).

Regarding `Cc1cccc(/C=C\C(=O)c2ccc(Cl)cc2)c1`, the growth in the assay on HCT-15 colon was 89.5% (inactive) and 96.6% (inactive); in the assay on HT29 colon, 84.1% (inactive) and 90.9% (inactive); in the assay with SNB-75 CNS it was 98.9% (inactive) and 115% (inactive); with SNB-19 CNS it was 91.6% (inactive) and 101% (inactive); in the assay with U251 CNS, 80.3% (inactive) and 98.9% (inactive); with PC-3 prostate it was 89.6% (inactive) and 83.7% (inactive). The growth was 108% (inactive) and 94.8% (inactive) in the assay on SK-MEL-5 melanoma; 96.8% (inactive) and 103% (inactive) with UACC-62 melanoma; 89.2% (inactive) and 91.6% (inactive) in the assay on LOX IMVI melanoma; 106% (inactive) and 111% (inactive) in the assay on SK-MEL-28 melanoma; 94.9% (inactive) and 100% (inactive) in the assay on SK-MEL-2 melanoma; 91.1% (inactive) and 94.3% (inactive) with EKVX NSCLC. In addition, the growth with SN12C renal was 94.9% (inactive) and 97% (inactive); in the assay on UO-31 renal it was 68.3% (inactive) and 86.1% (inactive); with TK-10 renal it was 75.5% (inactive) and 85.3% (inactive); with ACHN renal, 102% (inactive) and 105% (inactive); in the assay with CAKI-1 renal, 90.1% (inactive) and 85.1% (inactive); in the assay on A498 renal, 78.9% (inactive) and 54.4% (inactive). Moreover, the growth in the assay with CCRF-CEM leukemia is 84.3% (inactive) and 68.8% (inactive); in the assay on MOLT-4 leukemia, 90.2% (inactive) and 55% (inactive).

In the case of `CN(C)c1ccc(/C=C(\C#N)c2ccccc2)cc1`, the growth in the assay on HCT-15 colon was 26.3% (inactive) and 29.3% (inactive) and 29.4% (inactive); with HT29 colon it was 12.4% (inactive) and 6.06% (active) and 3.67% (active); in the assay on SNB-75 CNS it was 4.23% (active) and 15.8% (inactive); in the assay with SNB-19 CNS it was 61.4% (inactive) and 52.5% (inactive) and 35.8% (inactive); in the assay on U251 CNS, 18.5% (inactive) and 32.3% (inactive) and 23.9% (inactive); in the assay with PC-3 prostate it was 18.9% (inactive) and 36% (inactive) and 19.5% (inactive). Also, the growth in the assay on SK-MEL-5 melanoma was 31.6% (inactive) and 26.3% (inactive) and 19.4% (inactive); in the assay on UACC-62 melanoma, 32.6% (inactive) and 21.9% (inactive) and 22.2% (inactive); in the assay with LOX IMVI melanoma it was 51.1% (inactive) and 41.1% (inactive) and 42.4% (inactive); with SK-MEL-28 melanoma, 97.7% (inactive) and 70.6% (inactive) and 64.5% (inactive); in the assay with SK-MEL-2 melanoma it was -36% (active) and 11.7% (inactive) and 22.8% (inactive); in the assay on EKVX NSCLC, 53.9% (inactive) and 45.7% (inactive) and 56.9% (inactive). The growth in the assay with SN12C renal is 66.5% (inactive) and 62.2% (inactive) and 39.1% (inactive); in the assay on UO-31 renal it was 29.1% (inactive) and 53.1% (inactive) and 42.5% (inactive); in the assay with TK-10 renal, 57.8% (inactive) and 43.1% (inactive) and 54.9% (inactive); with ACHN renal, 50.3% (inactive) and 65.3% (inactive) and 52.2% (inactive); with CAKI-1 renal it was 41.1% (inactive) and 43.3% (inactive); with A498 renal, 63.6% (inactive) and 29.8% (inactive) and 0.464% (active). For the same compound, the growth with CCRF-CEM leukemia was -17.2% (active) and 23.6% (inactive) and 6.64% (active); in the assay on MOLT-4 leukemia, 25.2% (inactive) and 35.6% (inactive) and 34.9% (inactive).
